Screens from PubChem BioAssay.
IEC-6 tox: counter-screen for KLF5 inhibitors: cytotoxicity in IEC-6 cells; 290,000 tested, 0.78% active; IEC-6 cytotoxicity, luminescence viability; AID 1825; inhibition, % at 5 µM; in the data active = inhibition above about 22%;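 also: 0% = plate median of test compound wells and 100% = cytotoxic reference compound wells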
Ba/F3 V617F tox: reduce viability of Ba/F3 cells dependent on JAK2V617F | inhibition, % at 5.6 µM | 220,000 tested, 1.1% active | Ba/F3 EpoR-JAK2V617F viability, ATP luminescence | AID 1446;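 active = inhibition above the campaign mean plus 3 SD over all tested compounds, cut at about 24% in these data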;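 also: cytokine-independent growth of Ba/F3 cells driven by EpoR plus mutant JAK2; 0% = DMSO-treated cells and 100% = JAK inhibitor I control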
BaF3 parental: parental Ba/F3 viability inhibition as JAK2V617F counter-screen; CellTiter-Glo ATP luminescence; inhibition, % at 5.6 µM; 220,000 tested, 1.1% active; AID 1486;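 active = inhibition above a per-campaign cutoff, the mean inhibition of all tested compounds plus 3 SD, cut at about 27% in these data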;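 also: 0% = DMSO wells and 100% = JAK Inhibitor I control wells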
KLF5 inhibitor: suppresses KLF5 promoter-driven expression; DLD-1 KLF5 promoter-luciferase reporter, luminescence; inhibition, % at 5 µM; 290,000 tested, 0.23% active;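 active = inhibition above a per-plate limit of that plate's mean compound inhibition plus 3 SD, cut at about 60% in these data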;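 also: 0% = DMSO wells and 100% = LY294002 at 200 µM; higher means less KLF5 promoter-driven luciferase light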
APP 5UTR inh: APP translation inhibition; SH-SY5Y APP 5'UTR-luciferase reporter, luminescence; inhibition, % at 2 µM; 190,000 tested, 0.82% active;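 active = inhibition above a set limit, derived from the sample mean plus 3 SD, cut at about 45% in these data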
aSyn 5UTR inh: 5' untranslated region of α-synuclein, MLPCN primary screen; inhibition, % (tested at 7.5 µM); 300,000 tested, 0.82% active; alpha-synuclein 5'UTR reporter, inhibitor activity; in the data active = inhibition above about 60%;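 also: H4 neuroglioblastoma cells stably carrying SNCA 5'UTR luciferase fusion; 0% = DMSO wells and 100% = positive control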
* = called active by the depositor; ? = inconclusive; / = no result given. An excerpt weighted towards active compounds, which were near 2.1% of everything screened.

SMILES	IEC-6 tox	Ba/F3 V617F tox	BaF3 parental	KLF5 inhibitor	APP 5UTR inh	aSyn 5UTR inh
COc1nnc(-c2ccc(N3CCCCC3)c(N)c2)c2ccccc12	6.3	37.1*	45.7*	-9.4	-17.6	-46.0
CC(C)Cc1cc(C(=O)N2CCC(N3CCC(C(=O)NC4CC4)CC3)CC2)n[nH]1	-5.1	-0.6	1.9	-29.8	-1.0	-1.4
CCOc1ccc(OCc2cccc(C(=O)N3CCCC3)c2)cc1	2.2	2.9	7.7	-133.5	-117.1	-4.1
CCN1CCN(c2c(Cl)cccc2NC(=O)c2ccc([N+](=O)[O-])o2)CC1	0.5	/	/	5.3	/	79.2*
Nc1cc(=O)[nH]c(SCCSc2ccccc2F)n1	-0.8	/	/	-25.4	/	67.4*
COc1cc(C(=O)Nc2ccc3c(c2)Cc2ccccc2-3)cc(OC)c1OC	6.1	-4.6	-0.8	11.0	3.5	-7.5
CN(C)CCCNc1c2ccccc2nc2ccccc12	10.2	/	/	49.5	/	70.8*
O=C(Nc1ccc(N2CCOCC2)c(Cl)c1)c1ccc([N+](=O)[O-])o1	-3.5	0.7	-5.1	-17.8	94.8*	-56.2
O=C(CC1CCCCC1)NCc1nc(-c2ccccc2)no1	1.0	-1.8	0.1	1.5	/	-23.7
CCc1c(C2(O)CCCCC2)[nH]c2ccc(C(F)(F)F)cc12	5.6	/	/	6.2	/	46.0
Cc1cc(=O)[nH]c(SCC(=O)/C=C2\N(C)c3ccccc3C2(C)C)n1	5.4	66.9*	62.3*	-8.2	5.5	2.3
CCCCCn1c(N)c(C#N)c2nc3ccccc3nc21	2.3	0.3	3.6	-7.4	-0.1	42.7
CSc1cccc(NC(=O)CC2Oc3ccccc3NC2=O)c1 (centres undefined)	-4.9	/	/	-25.1	/	13.6
O=C(NCc1nnnn1-c1ccc(F)c(F)c1)c1ccc(S(=O)(=O)N2CCOCC2)cc1	/	/	/	/	/	-2.5
CN(C1=C(N2CCCCC2)C(=O)c2ccccc2C1=O)c1ccccc1	-0.6	26.0*	65.0*	-1.5	-4.0	-32.4
COc1cc(OC)cc(C(=O)NNC(=S)NC(=O)c2cccnc2)c1	4.2	/	/	-7.0	/	-30.6
O=C(O)c1ccccc1N/N=C\c1ccnc2ccccc12	2.4	3.4	6.1	-116.4	-12.3	76.2*
Cc1ccc(/C=C2\SC(=S)N(CCCC(=O)Nc3ccc(O)cc3)C2=O)cc1	-0.3	1.8	-0.1	61.5	/	103.6*
Cc1cc2c(cc1S(=O)(=O)N1CCN(c3cccc(C)c3C)CC1)OCC(=O)N2	2.1	/	/	-6.1	/	-1.3
COc1ccc(CCNC(=O)Cc2cccc(C(F)(F)F)c2)cc1OC	-6.0	/	/	1.2	/	7.2
Cc1cc(C)c2c(n1)SCC(=O)N2CC(=O)Nc1cc(F)ccc1F	3.6	/	/	-7.5	/	-5.1
CC(C)c1ccc(-n2c(-c3ccccc3)c[n+]3c2CCc2ccccc2-3)cc1	41.0*	99.2*	92.4*	29.1	13.2	78.2*
CC(C)c1cc(C(=O)Nc2cc(Cl)ccc2O)no1	1.0	16.2	37.2*	-94.2	-138.6	-290.0
CNc1cc(C)nc(-n2nc(C)cc2C)n1	-3.4	-2.0	2.2	7.3	26.6	-14.5
O=C(Cn1cnc2c(oc3nc4c(cc32)CCCC4)c1=O)Nc1cccc(Cl)c1	2.1	/	/	6.4	/	66.3*
SMILES	IEC-6 tox	Ba/F3 V617F tox	BaF3 parental	KLF5 inhibitor	APP 5UTR inh	aSyn 5UTR inh
O=C(COC(=O)c1ccco1)Nc1nnc(-c2ccccc2)o1	/	/	/	/	/	-5.9
Cn1cc(/C=C/c2cc[n+](C)cc2)c2cc(Cl)ccc21	2.8	/	/	18.8	/	63.8*
CCOCCn1c(=O)c2c(nc3n2CCCN3CCc2ccccc2)n(C)c1=O	-6.3	/	/	5.8	/	11.9
Cc1nnc(NC(=O)c2ccc(Br)o2)s1	-0.2	/	/	-27.2	/	-1.0
Fc1ccc(/C=N/n2cnn(Cc3ccccc3Cl)c2=S)cc1	-6.5	-3.0	0.8	-13.6	62.4*	21.6
CCOc1cc(C)c(S(=O)(=O)Nc2ccc3cn[nH]c3c2)cc1C	9.6	5.0	40.1*	5.2	6.0	-73.7
O=C(Nc1cccc(Cl)c1N1CCCC1)c1ccc([N+](=O)[O-])o1	-8.2	-1.6	-1.6	-13.0	-17.7	/
CCN1C(=O)[C@H]2[C@@H](c3ccc(-c4ccc(OC)cc4)cc3)N3CCCC[C@@]3(C(=O)OC)[C@H]2C1=O	/	/	/	/	/	19.0
CC[N+]1(CC)CC2=Cc3c(ccc4ccccc34)CC2C1 (centres undefined)	-0.4	69.9*	60.9*	-17.6	4.5	28.7
O=C(N/N=C/c1ccc(Br)s1)c1ccc([N+](=O)[O-])cc1	1.0	-3.4	0.1	-32.5	36.4	84.4*
O=C(OCn1ncc(Br)c(Br)c1=O)c1c(F)cccc1F	10.6	73.9*	66.8*	-38.7	95.5*	?
CCCCn1c(=N)n(CC(O)COc2ccccc2)c2ccccc21 (centres undefined)	0.9	3.8	7.2	-10.1	0.9	-7.2
Cc1cc(NC(=O)c2cncc(Br)c2)ccc1NC(=O)c1cc2ccccc2o1	11.6	/	/	-5.3	/	78.0*
Clc1ccccc1-c1nnc2sc(-c3ccncc3)nn12	5.9	2.8	5.4	-56.2	-3.3	-17.8
Cc1cccc[n+]1CC(=O)/C=C1\N(C)c2ccccc2C1(C)C	-0.1	90.5*	67.0*	-1.7	-3.9	-14.1
COCCCN1CN(S(=O)(=O)c2ccc(C)cc2C)c2nc3ccccc3nc21	-8.6	/	/	-22.0	/	2.3
COC(=O)C(Cc1ccc(OC(=O)c2ccc(Cl)cc2)cc1)N1Cc2ccccc2C1=O (centres undefined)	4.0	1.7	96.4*	-44.8	-47.8	-124.1
OCCNc1c2ccccc2nc2c(F)c(F)c(F)c(F)c12	10.8	1.7	8.5	-12.2	87.3*	-83.6
COc1ccc(-n2cc(-c3ccc(Br)cc3)[nH]c2=S)cc1	-6.1	-3.0	4.8	-24.7	-14.6	-137.6
Cc1noc(C)c1C1(O)CCCCCCCCCCC1	1.3	36.2*	54.6*	-10.9	-9.5	0.7
O=C(O)c1cc(OCc2ccccc2)cc(OCc2ccccc2)c1	-2.2	/	/	-17.6	/	1.2
CCOc1ccc(N(C(=O)Nc2ccccc2)C2=NCCC2)cc1	1.1	-2.7	3.0	-16.2	-20.4	-4.2
Cn1cnc([N+](=O)[O-])c1NC(C)(C)C	-0.6	2.4	8.7	-33.7	-0.9	31.3
COc1cccc(/C=N/NC(=O)c2cc3c(OC)cccc3[nH]2)c1O	-0.4	-3.3	0.7	-10.0	45.3*	85.5*
O=C1c2cc(F)ccc2-n2c1nc1ccccc1c2=O	12.2	/	/	25.4	/	65.8*
